This is part of a sample that, as a whole, favours compounds with a hit. Of some 83,000 tested, about 20% had one in any assay.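 Compound tested at a single concentration for 48 hours in 96-well plates; a percent growth value below 10 was scored as active.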 A number with no mark means an inactive call. Active and inactive are the calls of the source.

What all share (assay): NCI-60 one-dose screen, 48 h (100 = growth as untreated, 0 = no growth, -100 = all killed)
Holding throughout (conditions): 10 µM unless noted

Test [1] relates to NCI-H23 lung.
Test [2] relates to NCI-H226 lung.
Test [3] deals with NCI-H322M lung.
For test [4], the system named is HOP-62 NSCLC.
The test system of test [5] is NCI-H460 lung.
Test [6] relates to HOP-92 NSCLC.
Test [7] deals with NCI-H522 lung.
The test system of test [8] is A549/ATCC NSCLC.
Test [9] deals with 786-0 renal.
In test [10] the test system is COLO 205 colon.
Test [11] relates to DU-145 prostate.
Test [12] has as its system K-562 leukemia.
Test [13] relates to MALME-3M melanoma.
Test [14] has as its system MDA-MB-231 breast.
For test [15], the system named is RXF 393 renal.
Test [16] has as its system SF-268 CNS.
The test system of test [17] is SF-295 CNS.
Test [18] deals with SF-539 CNS.
Test [19] concerns UACC-257 melanoma.
The test system of test [20] is M14 melanoma.

Regarding `COCCOC(=O)COc1ccc(OC)cc1`, the growth is 105% in test [1]; 97.3% in [2]; 94.9% in [3]; 111% in test [4]; 108% in test [5]; 98.3% in test [6]. The growth in test [7] was 115%; in test [8], 99.2%; in test [9], 109%; in test [10] it was 115%; in test [11], 103%; in [12] it was 104%. Besides, the growth in test [13] is 97%; in test [14], 98.1%; in test [15], 104%; in [16], 102%; in test [17], 99.5%; in test [18], 104%. Besides, the growth is 96.3% in test [19] and 105% in test [20].
Turning to `O=C1c2ccccc2C(=O)c2c1oc1c2c(=O)[nH]c2ccc(Cl)cc21`, the growth in [1] was 21.2%; in test [2] it was -28.8% (active); in test [3], 14%; in test [4] it was -38.7% (active); in test [5], -69.7% (active); in [6] it was -37.2% (active). Also, the growth was -16.8% (active) in test [7]; -0.0514% (active) in test [8]; 2.5% (active) in test [9]; 85.7% in test [10]; -45.4% (active) in test [11]; 12.9% in test [12]. In addition, the growth in test [13] is -51.7% (active); in test [14], -42.2% (active); in [15], -46.3% (active); in test [16] it was -31.7% (active); in test [17], -1.34% (active); in [18], -28% (active). The growth in [19] is 18.8%; in [20] it was 10.4%.
For the compound `COc1cc(-c2nn(-c3ccc(Br)cc3)cc2CO)ccc1O`, the growth in [1] is 95.2%; in test [2], 105%; in [3] it was 93.8%; in test [4] it was 95.4%; in test [5], 101%; in test [6], 90.8%. Also, the growth in test [7] was 72.1%; in test [8], 78.1%; in test [9] it was 95.6%; in test [10] it was 119%; in [11] it was 93.6%; in test [12] it was 74.2%. For the same compound, the growth in test [13] is 119%; in test [14], 68.9%; in test [15], 116%; in test [16] it was 77.7%; in test [17] it was 98.6%; in [18], 92%. The results for the growth in test [19] and in [20] were 90.7% and 102%, respectively.
With `CCN1CCN(Cc2ccc(NC(=O)c3cccc(C#Cc4cccc5[nH]nc(N)c45)c3)cc2C(F)(F)F)CC1`, the growth in test [1] is -42.9% (active); in test [2], 16.6%; in [3], -49.6% (active); in [4], -76.4% (active); in test [5] it was -72.2% (active); in test [6], -62.7% (active). For the same compound, the growth in test [7] is -84.7% (active); in [8] it was -91.2% (active); in test [9], -81.6% (active); in [10], -76.2% (active); in test [11] it was -70% (active); in test [12], -43.8% (active). Further, the growth in test [13] was -71.4% (active); in test [14], -85% (active); in [15], -92% (active); in test [16] it was -41.5% (active); in [17], -88.4% (active); in test [18], -98% (active). For the same compound, the values for the growth in [19] and in test [20] were -75.7% (active) and -83.5% (active), respectively.
In the case of `N#Cc1ccc(C2C3=C(CCCC3=O)OC3=C2C(=O)c2ccccc2C3=O)cc1` (stereo not given), the growth in test [1] is 44.9%; in test [2] it was 114%; in test [3] it was 106%; in [4], 111%; in test [5], 103%; in test [6], 76.3%. For the same compound, the growth is 0.737% (active) in test [7]; 108% in test [8]; 94.7% in test [9]; 109% in [10]; 86.8% in test [11]; 40.3% in test [12]. In addition, the growth in test [13] is 83.4%; in test [14] it was 5.78% (active); in test [15] it was 102%; in test [16] it was 70.9%; in [17], 91.7%; in [18] it was 30.5%. In addition, the values for the growth in test [19] and in test [20] were 52.3% and 81.8%, respectively.
For `COc1ccc(C2C(c3ccccc3)C(=O)N2c2cc(OC)c(OC)c(OC)c2)cc1I` (stereo not given), the growth in test [1] was 24.6%; in test [2], 60.6%; in test [3], 42.9%; in test [4], 24.7%; in [5], 4.29% (active); in test [6], 42.5%. In addition, the growth in [7] is -9.3% (active); in test [8] it was 16.9%; in test [9], 17.4%; in test [10], -64.3% (active); in test [11] it was 7.36% (active); in test [12] it was 6.76% (active). Moreover, the growth in test [13] is 80.1%; in test [14] it was 23.3%; in test [15], 24.2%; in [16] it was 34.9%; in test [17] it was 17.9%; in test [18], 1.87% (active). Also, the growth in [19] is 47.9%; in test [20], 8.46% (active).
Take `CC(=O)Nc1ccc2c(c1)Cc1cc(F)ccc1-2`: the growth is 90.8% in test [1]; 99.2% in [2]; 86.9% in test [3]; 84.8% in test [4]; 106% in [5]; 93.4% in test [6]. Further, the growth is 73.7% in [7]; 92.5% in test [8]; 98% in test [9]; 124% in test [10]; 96.4% in [11]; 91.4% in test [12]. Moreover, the growth was 104% in test [13]; 101% in test [14]; 117% in test [15]; 80.7% in test [16]; 101% in test [17]; 97% in [18]. For the same compound, the growth was 99.7% in test [19] and 110% in test [20].

The record behind these values is PubChem BioAssay (NCI).
